TDP43 rescue: inhibitors of TDP-43 toxicity in yeast; TDP-43 expressing yeast growth rescue, BacTiter-Glo, 24 h; Potency, µM (doses to about 46.1 µM), without a hit: at the highest dose growth rescue (activation), hits mostly activators; 410,000 compounds, 1.8% hits; note: % of control where 0% means no effect; nearly all actives have a fitted effect of over 50% in size
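Growth rescue of TDP-43-toxic yeast measured as ATP luminescence (BacTiter-Glo). Cells grown to mid-log in raffinose, induced in galactose at OD600=0.02, exposed to compound 24 hr at 30 deg C.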
aSyn rescue: inhibitors of alpha-synuclein toxicity in yeast | Yeast expressing alpha-synuclein, growth rescue, BacTiter-Glo, 24 h | Potency, µM (titrated, usually from 46.1 µM), inactives show at the highest dose growth rescue (activation), actives largely listed as activators | 370,000 compounds, 0.14% hits; note: % of control where 0% means no effect; nearly all actives have a fitted effect of over 65% in size
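Screening used galactose-induced yeast with toxic alpha-synuclein levels, exposed to compound for 24 hr at 30 deg C. Cell growth, read with BacTiter-Glo luminescence, gave the measured signal.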
Abeta rescue: A-beta toxicity reversal in yeast; AID 1347071; 410,000 compounds, 0.063% hits; yeast expressing A-beta42, growth rescue, OD600, 48 h; response scale: 0% DMSO, 100% iron-clioquinol control; Potency, µM (titrated, usually from 46.1 µM), actives largely listed as activators; note: nearly all actives have a fitted effect of over 55% in size
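Yeast growth medium received pinned compounds, then yeast cells expressing toxic A-beta were added; plates incubated at 30 C for 48 hr. Growth read as absorbance at 600 nm, normalized to DMSO and equimolar FeCl3 plus clioquinol controls.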
FUS suppressor: rescues growth of FUS-expressing yeast; S. cerevisiae FUS-expressing, growth rescue, OD600, 24 h; AID 1347120; 390,000 compounds, 0.24% hits; Potency, µM (series often up to 76.6 µM), usual class: activators;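 note: plate controls were DMSO vehicle for no effect and reference control for full effect; nearly all actives have a fitted effect of over 55% in size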
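Read-out: OD at 600 nm after 24hr at 30C, reporting rescue of FUS-induced yeast toxicity. Cells at OD 0.005 in galactose (2%) minimal medium; compounds tested in a dilution series; CP55940 titration from 92uM final as control.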
Mito fusion act: inhibitors of mitochondrial division or activators of mitochondrial fusion. S. cerevisiae fusion-defective mutant growth rescue, CellTiterGlo 48 h. AID 485298. 320,000 compounds, 0.23% hits. Potency, µM (highest dose often 46.1 µM), inactives show at the top dose growth rescue (activation), usual class: activators; note: % of control where 0% means no effect; nearly all actives have a fitted effect of over 45% in size
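Yeast fusion mutant, YPEG (non-fermentable carbon), compound, 48 h at 37C non-permissive; CellTiterGlo added, 10 min RT, luminescence read. Rescued growth = division inhibition.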
* marks the source's active call; other numbers are inactive results; [ ] = dose if it differs, or a comment. Only some compounds are listed: those with a hit (about 2.2% of all), similar ones and a draw of the others. Calls come from the whole dose curve; as a rule, active = well fitted curve in the direction sought with a large enough effect; inconclusive = small, poorly fitted or top-dose-only effect, or another doubt; inactive = no such curve, though single readings can be large; an effect the other way counts as inactive or inconclusive. Potency is the fitted concentration of half-maximal effect.

For S=C(Nc1cccc(Cl)c1)OC1CCC12CCC(c1ccccc1)CC2 (stereo not given) the results were FUS suppressor inactive.
`CCCOc1cccc(C(=O)Nc2cccc(-c3nc4ncccc4o3)c2C)c1` gave TDP43 rescue 10%, aSyn rescue 3%, Abeta rescue inactive and FUS suppressor inactive.
Screening Cc1cccc(N2C(=O)C(O)=C(C(=O)c3cccs3)C2c2ccc(C(C)C)cc2)n1 (stereo not given) returned TDP43 rescue 28µM*, aSyn rescue -27%, Abeta rescue inactive, FUS suppressor inactive and Mito fusion act 10%.
Screening COc1cccc(/C=C2\SC(=S)N(CCCC(=O)N(CCO)c3ccccc3)C2=O)c1 returned TDP43 rescue 22µM*, aSyn rescue inconclusive, Abeta rescue inactive, FUS suppressor inconclusive and Mito fusion act -7%.
COc1ccc(N2CC(NC(=O)C3CCCCC3)CC2=O)cc1OC (stereo not given) was read as TDP43 rescue 18%, Abeta rescue inactive and FUS suppressor inactive.
For CCOC(=O)C1=CCN(S(=O)(=O)c2ccc(C)cc2)C1c1ccccc1 (stereo not given) the results were TDP43 rescue 13%, aSyn rescue 6%, Abeta rescue inactive and FUS suppressor inactive.
For O=C(NC1CCCCC1)c1ccc(CSc2nc3cccnc3n2Cc2cccc(F)c2)cc1 the results were TDP43 rescue -4%, Abeta rescue inactive and FUS suppressor inactive.
Screening COc1cccc(CNC(=O)c2ccc(F)c(S(=O)(=O)N3CCCCC3)c2)c1 returned TDP43 rescue inconclusive, aSyn rescue 0%, Abeta rescue inactive and FUS suppressor 35µM*.
Screening O=C(CSCC(=O)N1CCCCC1)Nc1nc(-c2ccccc2)c(-c2ccccc2)s1 returned TDP43 rescue inconclusive, aSyn rescue -2%, Abeta rescue inactive, FUS suppressor 18µM* and Mito fusion act 26%.
For CN=C(Nc1cc(Cl)ccc1Cl)SC1CC(=O)N(c2ccc(C(=O)OC)cc2)C1=O (stereo not given) the results were TDP43 rescue 25µM*, aSyn rescue inconclusive, Abeta rescue inconclusive, FUS suppressor inconclusive and Mito fusion act -12%.
`O=C(c1ccccc1)n1ccn(-c2ccccc2)c1=S` gave TDP43 rescue 11µM*, aSyn rescue -1%, Abeta rescue inactive, FUS suppressor inactive and Mito fusion act 18%.
Cc1cccc(Cn2c(COc3ccccc3)nc3ccccc32)c1 was read as TDP43 rescue 18µM*, aSyn rescue inconclusive, Abeta rescue inactive and FUS suppressor inactive.
`C=CCc1ccccc1OCC(O)CN1C(=O)c2ccccc2C1=O` (stereo not given) gave TDP43 rescue 11µM*, aSyn rescue 17%, Abeta rescue inactive, FUS suppressor inactive and Mito fusion act -1%.
`COc1cc2c(NC3CCN(C)CC3)nc(N3CCCN(C)CC3)nc2cc1O` gave aSyn rescue 2%.
Screening COc1ccc(C=CC(=O)c2ccc(OC)c(OC)c2O)cc1OC returned TDP43 rescue 13µM*, aSyn rescue inconclusive, Abeta rescue inactive and FUS suppressor inactive.
For COc1ccc(C(O)c2nc(-c3ccncc3)cs2)cc1 (stereo not given) the results were TDP43 rescue inconclusive, aSyn rescue 7%, Abeta rescue inactive and FUS suppressor inactive.
For Cc1ccccc1N1CCN(S(=O)(=O)c2ccccc2)CC1 the results were TDP43 rescue 13µM*, aSyn rescue 6%, Abeta rescue inactive, FUS suppressor inactive and Mito fusion act 16%.
For Clc1ccccc1CSc1nncn1NC/C=C/c1ccccc1 the results were TDP43 rescue 0%, aSyn rescue 23%, Abeta rescue inactive and Mito fusion act 22µM*.
For CCOC(=O)c1c(NC(=O)C2C3C=CC(CC3)C2C(=O)O)sc(C)c1CC (stereo not given) the results were TDP43 rescue 0%, aSyn rescue -4%, Abeta rescue inactive, FUS suppressor inactive and Mito fusion act 7.1µM*.
For CCCOc1cc(N(CC)CC)ccc1/C=C(/C#N)c1nc2ccc(C)cc2[nH]1 the results were TDP43 rescue inconclusive, aSyn rescue -30%, Abeta rescue inactive and Mito fusion act 3%.
`CCOc1ccc(C(=O)CCC(=O)NCC(=O)Nc2ccc(F)c(F)c2F)cc1` gave TDP43 rescue 19%, aSyn rescue 28µM*, Abeta rescue inactive and FUS suppressor inactive.
`CC1(c2nnc(-c3ccccc3)o2)CC(c2cccc(Cl)c2)=NO1` (stereo not given) gave TDP43 rescue inconclusive, aSyn rescue 17%, Abeta rescue inactive, FUS suppressor inactive and Mito fusion act 3.2µM*.
Screening COC(=O)[C@@]12CCCCN1[C@H](c1ccc(SC3CCCCC3)c(OC)c1)[C@@H]1C(=O)N(C)C(=O)[C@@H]12 returned TDP43 rescue 20%, aSyn rescue inconclusive, Abeta rescue inactive, FUS suppressor inactive and Mito fusion act 13%.
Screening COc1ccc(C=C(C(=O)c2ccccc2)c2ccccc2)cc1 returned TDP43 rescue 0%, aSyn rescue 1%, Abeta rescue inactive and FUS suppressor inactive.
For CCc1ccccc1N1CC(c2nc3ccccc3n2CCOc2ccc(Cl)c(C)c2)CC1=O (stereo not given) the results were TDP43 rescue -11%, Abeta rescue inactive and FUS suppressor 25µM*.
For O=C(N1CCN(c2ccccn2)CC1)N1c2ccccc2Sc2ccccc21 the results were TDP43 rescue -15%, aSyn rescue 12%, Abeta rescue inactive, FUS suppressor inactive and Mito fusion act 11µM*.
`COc1ccc([C@H]2CC(=O)C=C(c3cc(Cl)ccc3C)C2)cc1` gave TDP43 rescue 20µM*, aSyn rescue 14%, Abeta rescue inconclusive, FUS suppressor inactive and Mito fusion act inconclusive.
Screening O=C(CS(=O)c1ccc(C(F)(F)F)cc1[N+](=O)[O-])Oc1ccccc1 (stereo not given) returned TDP43 rescue 22µM*, aSyn rescue -16%, Abeta rescue inactive, FUS suppressor inactive and Mito fusion act 4%.
CCCCNC(=O)C[C@@H]1C[C@@]2(C(=O)OC)CCCCC=C2N(CCc2ccc(OC)c(OC)c2)C1=O was read as TDP43 rescue -12%, aSyn rescue -2%, Abeta rescue inactive and FUS suppressor inactive.
`Cc1ccc2c(c1)C1CS(=O)(=O)N(CC(C)C)C(=O)N1C2` (stereo not given) gave FUS suppressor inactive.
`Cc1ccccc1CN1CCCCC(NC(=O)c2ccc3ccccc3c2)C1=O` (stereo not given) gave FUS suppressor inactive.
`Cc1ccc(CNC(=O)c2ccc(N3CCC4(CC3)CC(c3cccc(Br)c3)=NO4)c(NC(=O)c3ccco3)c2)cc1` gave TDP43 rescue 0%, aSyn rescue -3%, Abeta rescue inactive, FUS suppressor inconclusive and Mito fusion act -9%.
